# Most compounds without a hit are left out; they make up all but 4.7% or so of the library.
# TROY signal inh – TROY signaling inhibition. Q293 LMP1-TROYcd NF-kB luciferase reporter, 4 h. inhibition, % at 10 µM. hit rate 0.98% among 360,000;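 active = compounds whose plate-normalised and pattern-corrected inhibition of the luciferase reporter signal at the single screening dose is 50% or more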
# HSF-1 act – increases HSF-1 driven luciferase reporter signal. hit rate 1.7% among 300,000. activation, % at 9 µM. AID 504408. NIH3T3-HGL HSF-1 luciferase reporter, MG132, 8 h; 100% = twice DMSO control signal;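 active = mean replicate activation of at least 50% with a set share of replicates each reaching 50%; inconclusive = only one of those two conditions met; inactive = mean below 50% and too few replicates reaching it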;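 also: 0% = median of the neutral control wells and 100% = twice that signal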
# TWEAK-Fn14 inh – blocks TWEAK-Fn14 interaction in a reporter cell assay; inhibition, % at 10 µM; hit rate 2% among 360,000; TWEAK-stimulated Fn14 reporter cells, luciferase luminescence, 8 h; in the data active = inhibition above about 50%
# HSF1 inhib – HSF1 inhibition; AID 2098; activity change, negative = inhibition, % at 7.5 µM (by protocol); NIH3T3-HGL HSE-luciferase, MG132-induced, luminescence 8 h; active compounds read low; hit rate 0.77% among 300,000;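 active = more than half of replicate wells show activity change below -50%, luminescence cut by over half; inconclusive = some wells, but at most half, below -50%; inactive = no replicate well below -50%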;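 also: luciferase reports HSF-1 transcriptional activity via heat shock element; 0% = median of DMSO wells and -100% = zero luminescence signal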
# HSP90 refold inh – blocks HSP90-mediated luciferase refolding in reticulocyte lysate; AID 1789; Rabbit reticulocyte lysate, luciferase refolding luminescence, 3 h; hit rate 0.91% among 290,000; inhibition, % at 5.6 µM;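 active = inhibition above the screen-wide mean plus 3 SD, computed separately per campaign, cut at about 16% in these data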;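 also: 0% = DMSO wells and 100% = 60 µM geldanamycin wells; inhibitors lower the luminescence because luciferase stays unfolded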
# EBV LMP1 NFkB – Epstein-Barr LMP1 NF-kappaB reporter inhibition; hit rate 0.69% among 350,000; inhibition, % at 12.5 µM; LMP1-induced NF-kappaB luciferase reporter cells, luminescence; in the data active = inhibition above about 41%; inconclusive = no clear call, values can overlap the other calls;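 also: 0% = neutral control wells and 100% = reference inhibitor control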
# HSP90 inh confirm – HSP90 inhibition, confirmation assay; shares compounds with HSP90 refold inh; rabbit reticulocyte lysate, luciferase refolding luminescence, 3 h; inhibition, % at 5.9 µM; hit rate 64% among 2,300; AID 1846; in the data active = inhibition above about 18%;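 also: 0% = vehicle wells and 100% = reference inhibitor wells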
# luciferase ctr – counter-screen for HSP90 inhibitors: inhibitors of firefly luciferase | shares compounds with HSP90 refold inh | purified native firefly luciferase, luminescence | inhibition, % at 5.9 µM | hit rate 48% among 2,300 | AID 1847;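 active = inhibition above the mean inhibition of all tested sample wells plus 3 SD, cut at about 10% in these data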;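 also: 0% = DMSO with luciferase and 100% = wells lacking luciferase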
# Target sequence (P08659 whole entry, looked up): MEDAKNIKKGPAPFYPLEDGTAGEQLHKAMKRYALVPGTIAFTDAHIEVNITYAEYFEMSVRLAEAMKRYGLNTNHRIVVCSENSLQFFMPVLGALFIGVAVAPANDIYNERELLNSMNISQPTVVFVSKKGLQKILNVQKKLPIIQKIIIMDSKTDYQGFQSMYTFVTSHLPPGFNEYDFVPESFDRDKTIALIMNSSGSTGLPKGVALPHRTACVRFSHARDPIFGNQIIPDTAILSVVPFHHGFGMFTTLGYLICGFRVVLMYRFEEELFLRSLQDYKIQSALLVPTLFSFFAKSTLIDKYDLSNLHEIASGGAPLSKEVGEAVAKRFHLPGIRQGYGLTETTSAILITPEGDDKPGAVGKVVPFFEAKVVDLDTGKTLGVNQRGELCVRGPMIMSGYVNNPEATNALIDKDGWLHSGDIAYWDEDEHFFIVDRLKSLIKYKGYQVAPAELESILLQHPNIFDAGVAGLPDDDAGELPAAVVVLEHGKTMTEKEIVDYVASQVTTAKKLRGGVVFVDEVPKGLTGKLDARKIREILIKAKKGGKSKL
# Numbers without * were called inactive; ? = inconclusive; . = no result shown.
SMILES,TROY signal inh,HSF-1 act,TWEAK-Fn14 inh,HSF1 inhib,HSP90 refold inh,EBV LMP1 NFkB,HSP90 inh confirm,luciferase ctr
O=C(O)CCCNc1cc(N2CCC3(CC2)OCCO3)c2noc3c2c1C(=O)c1ccccc1-3,.,.,.,.,31*,.,30*,29*
COc1ccc(/C=C\c2nc(=O)c3ccccc3o2)cc1,14,76*,42,24,21*,-10,31*,14*
O=C(O)c1cccc(-c2nnn(Cc3ccccc3Cl)n2)c1,-42,-19,0,-21,59*,36,77*,81*
C/C(=C\C(=O)c1ccccc1)NNc1nc2ccccc2s1,47,25,-3,11,37*,-4,-5,-11
O=C(Nc1nc2cc3c(cc2s1)OCCO3)c1cccs1,61*,-11,89*,-19,39*,32,62*,59*
COc1ccc(-c2nc3c4ccccc4ccn3c2CC2CCCCC2)cc1OC,2,.,-26,.,.,.,.,.
CCC(=O)Nc1ccc2oc(-c3cccc(C)c3)nc2c1,29,.,74*,.,24*,-6,40*,35*
O=C(Nc1ccc(C(=O)N2CCCC2)cc1)c1cccc(C(F)(F)F)c1,-11,-15,-23,-5,21*,0,-8,-13
CCN(Cc1nc(-c2cccc(C)c2)no1)C(=O)c1ccco1,-11,2,-13,9,21*,0,-5,-8
CC(=O)c1c(N2CCCC2)[nH]c(-c2ccccc2)nc1=S,3,6,0,-1,-1,8,.,.
O=C(NCCc1ccncc1)Nc1cccc(Cl)c1,-15,-5,4,1,4,2,.,.
COc1ccc(OC)c(NC(=O)c2cnc3n(c2=O)CCS3)c1,-26,3,8,-3,-1,-16,.,.
CCOC(=O)C1CCN(c2ccc(-c3cccs3)nn2)CC1,2,15,-25,8,27*,2,34*,38*
CNc1ccc2ncc(-c3ccccc3NC(C)=O)n2n1,2,.,-11,.,.,.,.,.
CC(C)N(C(=O)Nc1ccc2nsnc2c1)C(C)C,.,15,.,-6,29*,.,8,-2
O=C(N/N=C/c1ccncc1)c1cccs1,-44,29,35,0,-6,4,.,.
Oc1ccc(/C(Cc2ccc3ccccc3n2)=N\Nc2ccccc2)c(O)c1,-41,29,1,16,-2,-20,.,.
CSc1ccccc1NC(=O)C1(C)CCN1C(=O)Cc1ccccc1Cl (stereo not given),-7,.,-26,.,.,.,.,.
CC(C)(C)OC(=O)N1Cc2ccccc2C[C@H]1C(=O)NCC(=O)Nc1ccc2c(c1)OCCO2,82*,-63,96*,-64*,32*,44*,52*,69*
COc1ccc(C(=O)Nc2ccc3ccccc3c2)cc1,32,-3,72*,-7,34*,-4,63*,53*
O=C(NCc1cccc(C(F)(F)F)c1)c1csc([C@H]2C[C@H](O)[C@@H](CO)O2)n1,8,.,18,.,.,.,.,.
COC(=O)C(=Cc1ccncc1)c1cccc2ccccc12,-14,.,-1,.,.,4,.,.
Cc1ccccc1C(=O)Nc1ccc2c(c1)OCO2,-4,38,44,17,22*,4,36*,15*
O=C(Nc1cccc(C(F)(F)F)c1)C1Cc2c(-c3ccccc3Oc3ccccc3)ccnc2O1 (stereo not given),12,.,44,.,.,.,.,.
CC(=O)c1ccc(-c2cnc3c(NC=O)cc(-c4cnn(C)c4)cn23)cc1,-9,.,-18,.,.,.,.,.
Cc1cccc(C(=O)N2CCN(c3ccc(C(F)(F)F)cn3)CC2)c1C,9,-9,-4,3,38*,45*,2,-5
Cc1ccc(C(=O)Nc2ccc3c(c2)OCCO3)cc1,43,-6,84*,-3,58*,43*,75*,63*

# Screening data (PubChem BioAssay)
